“And” between values parts separate entries of the source, which are not always exact repeats. Equal values may be shown once. Records with an inconclusive call do not appear. Entries that show only a call come without a potency. A structure can be active in one record and inactive in another. The source made the active and inactive calls. Calls follow the shape of the dose curve; as a rule, active = well fitted curve in the direction sought with a large enough effect in the repeat runs; inconclusive = weak or mixed curves; inactive = no such curve, though single readings can be large; an effect the other way counts as inactive or inconclusive.
Key:
[1] = qHTS RealTime-Glo MT Cell Viability Assay in HEK293 cells - 16 hour (AID 1224872); also: nearly all actives have a fitted effect of over 50% in size; also: potency is read from the fitted curve at half-maximal effect
In short: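 Homogeneous bioluminescent viability format in HEK293 cells (600 cells/well). Following 5 h at 37 C/5% CO2, 23 nL compound was pintooled; the signal was measured repeatedly during 40 h incubation.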

[2] = qHTS RealTime-Glo MT Cell Viability Assay in HepG2 cells - 8 hour (AID 1224873); also: nearly all actives have a fitted effect of over 55% in size; also: potency is read from the fitted curve at half-maximal effect
In short: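 HepG2 cells mixed with RealTime-Glo MT reagents (NanoLuc plus cell-permeant prosubstrate) were seeded at 600 cells/well, incubated 5 h at 37 C/5% CO2, then pinned with compounds in DMSO; nonlytic luminescence tracked viability during 40 h treatment.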

[3] = qHTS RealTime-Glo MT Cell Viability Assay in HEK293 cells - 40 hour (AID 1224874); details: RealTime-Glo luminescence; max response: stronger effect = lower value; also: nearly all actives have a fitted effect of over 50% in size; also: potency is read from the fitted curve at half-maximal effect
In short: (§1)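 Viable HEK293 cells reduce a cell-permeant prosubstrate; the product diffuses out and is consumed by NanoLuc in the medium to give light. Compounds went in after a 5 h incubation and plates were read over the treatment course.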

[4] = A CellTox Green Cytotoxicity Assay to monitor cytotoxicity in HEK293 cells - 24 hour (AID 1224875); also: series mostly up to about 77 µM; nearly all actives have a fitted effect of over 45% in size
In short: (§2)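 Fluorescence intensity, read at 0, 8, 16, 24, 32 and 40 h of compound treatment, reflected dye binding to DNA of dead HEK293 cells; compounds (23 nL, DMSO) were added 5 h after plating cells with reagent.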

[5] = A CellTox Green Cytotoxicity Assay to monitor cytotoxicity in HepG2 cells - 16 hour (AID 1224876); also: nearly all actives have a fitted effect of over 45% in size; also: potency is read from the fitted curve at half-maximal effect
In short: (§3)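 Using 1536-well format, dye-containing HepG2 suspension was seeded, allowed 5 h at 37 C/5% CO2, dosed by pintool with compounds, positive and negative controls, and imaged for fluorescence across 40 h.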

[6] = qHTS RealTime-Glo MT Cell Viability Assay in HepG2 cells - 32 hour (AID 1224877); also: nearly all actives have a fitted effect of over 55% in size; also: potency is read from the fitted curve at half-maximal effect
In short: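 Cell number in HepG2 cultures estimated from NanoLuc luminescence generated by metabolic reduction of a prosubstrate by living cells. The homogeneous, nonlytic format allowed repeated reads at 0, 8, 16, 24, 32 and 40 h of compound exposure.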

[7] = A CellTox Green Cytotoxicity Assay to monitor cytotoxicity in HepG2 cells - 24 hour (AID 1224878); also: nearly all actives have a fitted effect of over 45% in size; also: potency is read from the fitted curve at half-maximal effect
In short: as §3

[8] = A CellTox Green Cytotoxicity Assay to monitor cytotoxicity in HepG2 cells - 40 hour (AID 1224879); also: nearly all actives have a fitted effect of over 40% in size; also: potency is read from the fitted curve at half-maximal effect
In short: as §3

[9] = qHTS RealTime-Glo MT Cell Viability Assay in HEK293 cells - 0 hour (AID 1224880); also: top concentration of the series differs between compounds; nearly all actives have a fitted effect of over 45% in size
In short: as §1

[10] = A CellTox Green Cytotoxicity Assay to monitor cytotoxicity in HEK293 cells - 32 hour (AID 1224881); also: nearly all actives have a fitted effect of over 40% in size; also: potency is read from the fitted curve at half-maximal effect
In short: as §2

| Compound | Potency [1] | Potency [2] | max response [3] | Potency [4] | Potency [5] | Potency [6] | Potency [7] | Potency [8] | Potency [9] | Potency [10] | Potency [3] |
| --- | --- | --- | --- | --- | --- | --- | --- | --- | --- | --- | --- |
| O=C(O)c1cc(=O)[nH]c(=O)[nH]1 | inactive | inactive | 10.8% (inactive) and 0.747% (inactive) | inactive | inactive | inactive | inactive | inactive | inactive | inactive |  |
| C=C[C@@]1(C)CC(=O)[C@]2(O)[C@@]3(C)[C@@H](O)CCC(C)(C)[C@@H]3[C@H](O)[C@H](OC(C)=O)[C@@]2(C)O1 | inactive | inactive | -11.8% (inactive) | inactive | inactive | inactive | inactive | inactive | inactive | inactive |  |
| CC/C=C\C/C=C\C/C=C\CCCCCCCC(=O)O | inactive | inactive | -5.49% (inactive) and 15.2% (inactive) | inactive | inactive | inactive | inactive |  | inactive | inactive |  |
| Oc1c(Cl)ccc(Cl)c1Cl | inactive | inactive | -14% (inactive) and -18.1% (inactive) | inactive | inactive | inactive | inactive |  | inactive | inactive |  |
| C=C[C@H]1CN2CC[C@H]1C[C@@H]2[C@@H](O)c1ccnc2ccc(OC)cc12 | 42.9 µM (active) | inactive |  | inactive | inactive | inactive | inactive |  | inactive | inactive | 48.2 µM (active) |
| COc1ccc(C(=O)c2ccccc2O)c(O)c1 | inactive | inactive | -10.4% (inactive) | inactive | inactive | inactive | inactive |  | inactive |  |  |
| O=S1(=O)CCCO1 | inactive | inactive | 5.89% (inactive) and 10.2% (inactive) | inactive | inactive | inactive | inactive |  | inactive | inactive |  |
| IC(I)I | inactive | inactive | 7.94% (inactive) and 2.04% (inactive) | inactive | inactive | 24.5 µM (active) and 17.4 µM (active) | inactive |  | inactive | inactive |  |
| O=C1CCc2ccccc2O1 | inactive | inactive | 3.8% (inactive) and -0.872% (inactive) |  | inactive | inactive | inactive | inactive | inactive | inactive and 21.9 µM (active) |  |
| COC(=O)c1ccc(C)cc1 | inactive | inactive | 1.02% (inactive) and 6.36% (inactive) | inactive | inactive | inactive | inactive | inactive | inactive | inactive |  |
| CCC(=O)O[C@H]1[C@H](O[C@@H]2[C@@H](C)[C@H](O[C@H]3C[C@@](C)(OC)[C@@H](O)[C@H](C)O3)[C@@H](C)C(=O)O[C@H](CC)[C@@](C)(O)[C@H](O)[C@@H](C)C(=O)[C@H](C)C[C@@]2(C)O)O[C@H](C)C[C@@H]1N(C)C | inactive | inactive | -5.5% (inactive) |  | inactive | inactive | inactive |  | inactive | 28.9 µM (active) and inactive |  |
| CC/C(=C(/CC)c1ccc(O)cc1)c1ccc(O)cc1 | 15.4 µM (active) and 30.9 µM (active) | inactive |  | inactive | inactive | inactive | inactive |  | inactive | inactive | 12.2 µM (active) and 27.5 µM (active) and 19 µM (active) |
| CC(=O)OC(C)C | inactive | inactive | -9.76% (inactive) and -7.44% (inactive) | inactive | inactive | inactive | inactive |  | inactive | inactive |  |
| CCC/C=C/C=O | inactive | inactive | -4.27% (inactive) and 1.77% (inactive) | inactive | inactive | inactive | inactive | inactive | inactive | inactive |  |
| O=C(CCCN1CCC(O)(c2ccc(Cl)cc2)CC1)c1ccc(F)cc1 | 13.8 µM (active) and 5.35 µM (active) | 49 µM (active) and inactive |  |  | 43.6 µM (active) and inactive | 49 µM (active) and inactive | 24.5 µM (active) | 24.5 µM (active) and 26.8 µM (active) | inactive | 49 µM (active) and inactive | 21.9 µM (active) and 8.49 µM (active) |
| CCCCCCCC/C=C\CCCCCCCC(=O)O | inactive | inactive | 12.6% (inactive) and 4.42% (inactive) | inactive | inactive | inactive | inactive | inactive | inactive | inactive |  |
| CC(C)=CCO | inactive | inactive | 4.01% (inactive) and 0.683% (inactive) | inactive | inactive | inactive | inactive |  | inactive | inactive |  |
| Nc1ccc(N)c(Cl)c1 | 48.9 µM (active) | inactive and 49 µM (active) | -27.4% (inactive) and -12.8% (inactive) |  | inactive and 27.5 µM (active) | inactive | inactive and 43.6 µM (active) | inactive and 43.6 µM (active) | inactive | inactive and 27.5 µM (active) |  |
| C[N+](C)(C)CCO | inactive | inactive | 15.9% (inactive) and 6.06% (inactive) | inactive | inactive | inactive | inactive | inactive | inactive | inactive |  |
| CCCN1C=CN(C)C1 | inactive | inactive |  | inactive | inactive | inactive | inactive | inactive | inactive | inactive |  |

Reference: PubChem BioAssay (Tox21)
